Results: PubChem BioAssay (Tox21)
Where “and” joins values, the source holds several entries; their conditions need not be identical. Identical values can stand only once. Records with an inconclusive call do not appear. Some compounds were tested as several samples or in several runs, with calls that do not always agree. Calls of active or inactive are those of the source. Unless noted, calls follow the shape of the dose curve; as a rule, active = well fitted curve in the direction sought with a large enough effect in the repeat runs; inconclusive = weak or mixed curves; inactive = no such curve, though single readings can be large; an effect the other way counts as inactive or inconclusive.

What was measured:
[1] = qHTS assay for small molecules that induce genotoxicity in human embryonic kidney cells expressing luciferase-tagged ATAD5 (AID 651632); also: nearly all actives have a fitted effect of over 15% in size
Procedure, shortened: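 DMSO vehicle served as the control. HEK293T reporter cells, 16 hr at 37C, then 30 min Amplite at room temperature; ATAD5 induction is measured as luciferase activity.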

[2] = qHTS assay for small molecule agonists of the p53 signaling pathway - cell viability (AID 651633; calls by dose curve; also: nearly all actives have a fitted effect of over 30% in size; also: potency is read from the fitted curve at half-maximal effect)
Procedure, shortened: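 p53RE-bla cells, seeded at 4,000 per well and rested 5 h at 37 C/5% CO2, received compounds in DMSO for 16 h at 37 C. CellTiter-Glo was then added, and luminescence was read after 30 min at room temperature to gauge cytotoxicity.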

[3] = qHTS assay for small molecules that induce genotoxicity in human embryonic kidney cells expressing luciferase-tagged ATAD5 - cell viability (AID 651634; calls by dose curve; also: nearly all actives have a fitted effect of over 25% in size; also: potency is read from the fitted curve at half-maximal effect)
Procedure, shortened: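 Here HEK293T cells with the ATAD5 luciferase reporter are incubated with test compounds for 15.5 hr, and cytotoxicity is then gauged by measuring protease activity in live cells using fluorescence.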

[4] = qHTS assay for small molecule disruptors of the mitochondrial membrane potential - cell viability (AID 720634; calls by dose curve; also: nearly all actives have a fitted effect of over 20% in size; also: potency is read from the fitted curve at half-maximal effect)
Procedure, shortened: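 Viability of HepG2 cells is scored from ATP content by luminescence; cells are exposed to compound for 1 hr at 37 C and 5% CO2, then dosed with m-MPI dye before the CellTiter-Glo reagent.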

[5] = qHTS assay to test for compound auto fluorescence at 590 nm (red) in HepG2 cells (AID 720674)
Procedure, shortened: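 Rose Bengal sodium served as the red fluorophore standard. HepG2 monolayers (overnight attachment, MEM with 10% FBS) were exposed to test compounds for 1 hr at 37 C and read at Ex 540/Em 590 nm.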

[6] = qHTS assay to test for compound auto fluorescence at 535 nm (green) in HepG2 cells (AID 720675)
[7] = qHTS assay to test for compound auto fluorescence at 460 nm (blue) in HEK293 cells (AID 720678)
Procedure, shortened: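 After cell attachment (4-5 hr, 37C), compounds were pinned onto HEK293 monolayers in 10% dialyzed FBS medium. The blue channel (405/460 nm) was read following overnight culture. Equivalency was calculated against triamterene.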

[8] = qHTS assay to test for compound auto fluorescence at 590 nm (red) in HEK293 cells (AID 720679)
Procedure, shortened: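 Plates of HEK293 cells (10% dialyzed FBS) are treated with 23 nL compound or DMSO vehicle after a 4-5 hr attachment period, incubated overnight at 37C, and read for red fluorescence at 540/590nm.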

[9] = qHTS assay to test for compound auto fluorescence at 535 nm (green) in HEK293 cells (AID 720680)
[10] = qHTS assay to test for compound auto fluorescence at 460 nm (blue) in HEK293 cell free culture (AID 720681)
Procedure, shortened: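 Test compounds were pinned into cell-free culture medium (DMEM with 10% FBS) and fluorescence was read directly at Ex/Em 405/460 nm. Signals were expressed as fluorescence equivalents of triamterene, with DMSO vehicle as control.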

[11] = qHTS assay to test for compound auto fluorescence at 535 nm (green) in HEK293 cell free culture (AID 720682)
Procedure, shortened: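 Using fluorescein as calibrant, autofluorescence was quantified at 485/535 nm in cell-free DMEM containing 10% FBS after pintool addition of compound or vehicle.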

[12] = qHTS assay to test for compound auto fluorescence at 590 nm (red) in HEK293 cell free culture (AID 720683)
Procedure, shortened: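 Tox21 10K library compounds were pinned into cell-free DMEM with 10% FBS and fluorescence was read at excitation 540 nm. Activity is expressed as Rose Bengal sodium equivalency.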

[13] = qHTS assay to test for compound auto fluorescence at 590 nm (red) in HepG2 cell free culture (AID 720684)
Procedure, shortened: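 Ex 540 / Em 590 nm read of compound in cell-free MEM (10% FBS). Rose Bengal sodium reference.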

[14] = qHTS assay to test for compound auto fluorescence at 460 nm (blue) in HepG2 cell free culture (AID 720685)
Procedure, shortened: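 Cell-free plates of MEM plus 10% FBS received 23 nL compound or DMSO vehicle; blue-channel (405/460 nm) intensity scored against triamterene as reference fluorophore.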

[15] = qHTS assay to test for compound auto fluorescence at 535 nm (green) in HepG2 cell free culture (AID 720686)
[16] = qHTS assay to test for compound auto fluorescence at 460 nm (blue) in HepG2 cells (AID 720687)
Procedure, shortened: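 Cells (2,000/well in MEM with 10% FBS) attached overnight at 37 C, then were exposed to compound or DMSO for 1 hr at 37 C, 5% CO2. Fluorescence read at Ex/Em 405/460 nm, expressed as triamterene-equivalent signal.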

[17] = qHTS assay for small molecule disruptors of the mitochondrial membrane potential (AID 720635); also: potency is read from the fitted curve at half-maximal effect
Procedure, shortened: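 HepG2 cells (2,000/well) attached overnight at 37C, then took compound for 1 hr at 37C, 5% CO2. Mito-MPS dye was added for 30 min; fluorescence was read at 490/535 nm (monomers) and 540/590 nm (aggregates).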

[18] = target: Glucocorticoid receptor (Homo sapiens) (UniProt P04150); experiment: qHTS assay to identify small molecule agonists of the glucocorticoid receptor (GR) signaling pathway (AID 720691; active = well fitted activation curve with a large enough effect in the signal ratio in the repeat runs, not every such curve was filed as active; the % refers to the signal ratio); settings: GR-bla HeLa, beta-lactamase reporter ratio, 18 h; activation: at 62.4 µM (top of the series)
Procedure, shortened: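 Compounds in DMSO, alongside positive controls, were added to GR-bla HeLa reporter cells and incubated 18 h at 37 C; GRE-driven beta-lactamase was detected by fluorescence after 2 h with FRET substrate at room temperature.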

[19] = target: Glucocorticoid receptor (Homo sapiens) (UniProt P04150); experiment: qHTS assay to identify small molecule antagonists of the glucocorticoid receptor (GR) signaling pathway (AID 720692; active = well fitted inhibition curve with a large enough effect in the signal ratio in the repeat runs, not every such curve was filed as active; the % refers to the signal ratio)
Procedure, shortened: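 In a 1536-well cell format, compounds were added 4 h after seeding GR-bla HeLa cells, together with dexamethasone at 5 nM final; reporter activity was measured by FRET-substrate fluorescence following 18 h at 37 C.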
% is scaled to controls: 0 for no effect and ±100 for the full control effect.

Glucocorticoid receptor (Homo sapiens), sequence (P04150 whole entry, looked up): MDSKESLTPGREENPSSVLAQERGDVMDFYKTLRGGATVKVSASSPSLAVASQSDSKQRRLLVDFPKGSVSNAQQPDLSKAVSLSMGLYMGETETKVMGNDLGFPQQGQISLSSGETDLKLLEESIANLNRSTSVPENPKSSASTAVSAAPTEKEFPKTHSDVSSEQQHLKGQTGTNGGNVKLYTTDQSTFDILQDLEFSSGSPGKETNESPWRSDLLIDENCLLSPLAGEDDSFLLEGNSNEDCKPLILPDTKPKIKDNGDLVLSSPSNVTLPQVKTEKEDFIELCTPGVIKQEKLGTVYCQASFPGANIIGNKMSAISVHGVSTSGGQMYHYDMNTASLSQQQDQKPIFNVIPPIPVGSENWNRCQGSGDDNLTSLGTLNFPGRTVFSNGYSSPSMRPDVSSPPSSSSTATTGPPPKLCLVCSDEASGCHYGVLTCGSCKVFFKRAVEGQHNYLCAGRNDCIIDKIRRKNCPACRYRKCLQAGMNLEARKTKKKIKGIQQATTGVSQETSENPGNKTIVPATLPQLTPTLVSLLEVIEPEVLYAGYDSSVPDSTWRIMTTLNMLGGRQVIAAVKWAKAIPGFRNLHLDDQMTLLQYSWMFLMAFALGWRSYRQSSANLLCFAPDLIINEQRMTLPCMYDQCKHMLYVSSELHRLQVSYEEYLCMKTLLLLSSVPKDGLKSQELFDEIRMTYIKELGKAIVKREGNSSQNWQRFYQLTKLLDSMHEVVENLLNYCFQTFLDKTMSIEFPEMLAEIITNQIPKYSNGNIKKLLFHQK

Cc1cccc(C)c1NC(=O)CN1CCN(CCCC(c2ccc(F)cc2)c2ccc(F)cc2)CC1
inactive: Potency [1] | Potency [2] | Potency [3] | Potency [4] | fluorescence, relative to Rose Bengal [5] -0.479% [at 18.6 µM] | fluorescence, % of fluorescein control [6] 0.0022% [at 18.6 µM] | fluorescence, % of triamterene [7] 0.0374% [at 18.6 µM] | fluorescence, % of fluorescent control [8] 0.0665% [at 18.6 µM] | fluorescence, % of fluorescein [9] 0.0034% [at 18.6 µM] | fluorescence, % of fluorescent control [10] -0.178% [at 18.6 µM] | activity change [11] 0.0074% [at 18.6 µM, stronger effect = higher value] | fluorescence, % of fluorescent control [12] -0.297% [at 18.6 µM] | fluorescence, % of Rose Bengal [13] -0.0617% [at 18.6 µM] | fluorescence, % of fluorescent control [14] -0.0263% [at 18.6 µM] | fluorescence, % of fluorescein control [15] 0.0052% [at 18.6 µM] | fluorescence, % of fluorescent control [16] -0.0418% [at 18.6 µM]

CCCCCCCOC(=O)c1ccc(O)cc1
inactive and 61.1 µM (active): Potency [2]
inactive: Potency [1] | Potency [3] | Potency [5] | Potency [6] | Potency [7] | Potency [8] | Potency [9] | Potency [10] | Potency [11] | Potency [13] | Potency [14] | Potency [15] | Potency [16]
active: Potency [4] 27.3 µM | Potency [17] 8.64 µM and 8.63 µM

CN1CCN(C2Cc3ccccc3Sc3ccc(Cl)cc32)CC1 (centres undefined)
active: Potency [2] 29.8 µM
inactive: Potency [1] | Potency [3] | Potency [4] | Potency [5] | Potency [6] | Potency [7] | Potency [8] | Potency [9] | Potency [10] | Potency [11] | Potency [12] | Potency [13] | Potency [14] | Potency [15] | Potency [16]

CCCCNc1c(C(=O)OCC)c(C)nc2c1cnn2CC
inactive: Potency [1] | Potency [2] | Potency [3] | Potency [5] | Potency [6] | Potency [7] | Potency [8] | Potency [9] | Potency [10] | Potency [11] | Potency [13] | Potency [14] | Potency [15] | Potency [16] | Potency [18] | Potency [19]

CC(C)c1ccc(O)c(C(C)C)c1
active: Potency [17] 15.4 µM
inactive: Potency [1] | Potency [2] | Potency [4] | Potency [5] | Potency [6] | Potency [7] | Potency [8] | Potency [9] | Potency [10] | Potency [11] | Potency [12] | Potency [13] | Potency [14] | Potency [15] | Potency [16]

CC(CN(C)C)CN1c2ccccc2CCc2ccccc21 (centres undefined)
inactive: Potency [1] | Potency [2] | Potency [3] | Potency [4] | fluorescence, relative to Rose Bengal [5] 0.485% [at 18.6 µM] | fluorescence, % of fluorescein control [6] -0.198% [at 18.6 µM] | fluorescence, % of triamterene [7] -0.0464% [at 18.6 µM] | fluorescence, % of fluorescent control [8] -0.076% [at 18.6 µM] | fluorescence, % of fluorescein [9] 0.0583% [at 18.6 µM] | fluorescence, % of fluorescent control [10] 0.133% [at 18.6 µM] | activity change [11] -0.0046% [at 18.6 µM, stronger effect = higher value] | fluorescence, % of fluorescent control [12] 0.264% [at 18.6 µM] | fluorescence, % of Rose Bengal [13] 0.0079% [at 18.6 µM] | fluorescence, % of fluorescent control [14] 0.118% [at 18.6 µM] | fluorescence, % of fluorescein control [15] -0.0071% [at 18.6 µM] | fluorescence, % of fluorescent control [16] -0.0977% [at 18.6 µM]

CN(Cc1cc(Br)cc(Br)c1N)C1CCCCC1
inactive: Potency [1] | Potency [3] | Potency [5] | Potency [6] | Potency [7] | Potency [8] | Potency [9] | Potency [10] | Potency [11] | Potency [13] | Potency [14] | Potency [15] | Potency [16] | Potency [18] | Potency [19]
active: Potency [2] 29.8 µM | Potency [17] 26.6 µM

C[C@@H]1CC[C@H]2C(C)(C)[C@H]3C[C@@]12CC[C@@]3(C)O
active: Potency [17] 61 µM
inactive: Potency [1] | Potency [2] | Potency [3] | Potency [5] | Potency [6] | Potency [7] | Potency [8] | Potency [9] | Potency [10] | Potency [11] | Potency [12] | Potency [13] | Potency [14] | Potency [15] | Potency [16]

C/C=C/C=N/NC(=O)c1ccncc1
inactive: Potency [1] | Potency [2] | Potency [3] | Potency [4] | Potency [17] | Potency [5] | Potency [6] | Potency [7] | Potency [8] | Potency [9] | Potency [10] | Potency [11] | Potency [12] | Potency [13] | Potency [14] | Potency [15] | Potency [16] | Potency [18] | Potency [19]

Cc1oc(-c2ccccc2)nc1CCOc1ccc(C[C@H](Nc2ccccc2C(=O)c2ccccc2)C(=O)O)cc1
inactive: Potency [1] | Potency [5] | Potency [6] | Potency [7] | Potency [8] | Potency [9] | Potency [10] | Potency [11] | Potency [12] | Potency [13] | Potency [14] | Potency [15] | Potency [16]
active: Potency [2] 21.7 µM | Potency [3] 54.5 µM | Potency [17] 61.1 µM

CC(C)OC(=O)c1cc(C(=O)OC(C)C)cc([N+](=O)[O-])c1
inactive: Potency [1] | Potency [2] | Potency [3] | Potency [5] | Potency [6] | Potency [7] | Potency [8] | Potency [9] | Potency [10] | Potency [11] | Potency [13] | Potency [14] | Potency [15] | Potency [16] | Potency [18]

C[Si](C)(C)Cl
inactive: Potency [1] | Potency [2] | Potency [3] | Potency [4] | Potency [5] | Potency [6] | Potency [7] | Potency [8] | Potency [9] | Potency [10] | Potency [11] | Potency [12] | Potency [13] | Potency [14] | Potency [15] | Potency [16] | Potency [18] | Potency [19]

O=Cc1ccc(F)cc1
inactive: Potency [1] | Potency [2] | Potency [3] | Potency [4] | Potency [5] | Potency [6] | Potency [7] | Potency [8] | Potency [9] | Potency [10] | Potency [11] | Potency [12] | Potency [13] | Potency [14] | Potency [15] | Potency [16] | Potency [18] | Potency [19]

O=C(O)Cc1ccc(OCCNC[C@H](O)c2ccccc2)cc1
inactive: Potency [1] | Potency [2] | Potency [3] | Potency [4] | Potency [17] | Potency [5] | Potency [6] | Potency [7] | Potency [8] | Potency [9] | Potency [10] | Potency [11] | Potency [12] | Potency [13] | Potency [14] | Potency [15] | Potency [16] | Potency [18] | Potency [19]
